# From PubChem BioAssay
# The source made the active and inactive calls. Unless noted, no stated cut-off is given here; in the data, active means inhibition above about 80%; inactive means the rest.
# How the values were obtained:
# [1] = viability rescue of complex I mutant cybrids, primary screen, cell-based, galactose medium, ATP luminescence (AID 1645843;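 active means z-score of at least 1.8 in each of two replicates, scored against plate mean and spread of sample wells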;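 further: positive z means more ATP and so rescue of galactose-driven cybrid death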); details: complex I mutant cybrid cells, 72 h, stronger effect = higher value
# [2] = LFS_MB_P medulloblastoma growth inhibition, cell-based, chromothripsis tumors, cisplatin or BGB combos (AID 1671449); details: LFS_MB_P medulloblastoma cells;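 further: cells exposed for 96 hours; 0% = vehicle DMSO and 100% = killing by high DMSO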
# [3] = HDN33 neuroblastoma growth inhibition, cell-based, chromothripsis tumors, cisplatin or BGB combos (AID 1671450); details: HDN33 neuroblastoma cells, stronger effect = higher value;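 further: cells exposed to compound for four days; 0% = vehicle DMSO and 100% = cell killing by high DMSO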
# [4] = ICB984 medulloblastoma cell growth inhibition, synergistic combos for chromothripsis tumors, cisplatin or BGB combos (AID 1671451; call rule not given here;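 further: cells exposed for 96 hours before readout; 0% = vehicle DMSO and 100% = killing by high DMSO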); details: ICB984 medulloblastoma cells, drug combinations, stronger effect = higher value
# [5] = LFS_MB_1R medulloblastoma cell growth inhibition, synergistic combos for chromothripsis tumors, cisplatin or BGB combos (AID 1671452); details: LFS_MB_1R medulloblastoma cells, stronger effect = higher value;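 further: cells exposed for 96 hours before readout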
# [6] = HTB85 osteosarcoma cell growth inhibition, synergistic combos for chromothripsis tumors, BGB or cisplatin IC20 combos (AID 1671453); details: HTB85 osteosarcoma cells, drug combinations, stronger effect = higher value;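 further: cells exposed for 96 hours before readout; 0% = vehicle DMSO and 100% = high DMSO killing control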
# [7] = CRL2098 osteosarcoma cell growth inhibition, synergistic combos for chromothripsis tumors, BGB or cisplatin IC20 combos (AID 1671454); details: CRL2098 osteosarcoma cells, drug combinations, stronger effect = higher value;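 further: cells exposed for 96 h before readout; 0% = vehicle DMSO and 100% = killing by high DMSO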
# [8] = HD-MB03 medulloblastoma cell growth inhibition, synergistic combos for chromothripsis tumors, BGB or cisplatin IC20 combos (AID 1671455; in the data active means inhibition above about 83%;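 further: 0% = vehicle DMSO and 100% = high DMSO as cytotoxic control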); details: HD-MB03 medulloblastoma cells, stronger effect = higher value
# [9] = UWB1.289 ovarian carcinoma cell growth inhibition, synergistic combos for chromothripsis tumors, BGB or cisplatin combos (AID 1671456); details: UWB1.289 ovarian carcinoma cells, stronger effect = higher value;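 further: cells exposed to compound for four days; 0% = vehicle DMSO and 100% = killing by high DMSO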
# [10] = LFS_MB_2R medulloblastoma cell growth inhibition, synergistic combos for chromothripsis tumors, cisplatin combos (AID 1671457); details: LFS_MB_2R medulloblastoma cells, stronger effect = higher value;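 further: cells exposed to compound for four days before readout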
# [11] = MDA-MB-436 breast carcinoma cell growth inhibition, synergistic combos for chromothripsis tumors, BGB or cisplatin combos (AID 1671458; call rule not given here;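 further: cells exposed for 96 hours; 0% = vehicle DMSO and 100% = killing by high DMSO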); details: MDA-MB-436 breast carcinoma growth inhibition, drug combinations, stronger effect = higher value
# [12] = UWB1.289_BRCA1 ovarian cancer growth, cell-based, BGB or cisplatin combinations (AID 1671459); details: UWB1.289 BRCA1 ovarian carcinoma, drug combinations, stronger effect = higher value
# [13] = human astrocyte viability loss, single and combined drugs, cytotoxicity control for chromothriptic childhood tumor combination screen, cell-based, BGB or cisplatin IC20 combos (AID 1671460); details: Human astrocytes, drug combinations, stronger effect = higher value;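 further: cells exposed to compounds for 96 hours before viability readout; 0% = vehicle and 100% = killing control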
# [14] = growth inhibition of BT084 medulloblastoma cells, cell-based, ICGC_MB145, cisplatin and BGB IC40 combos (AID 1671461); details: drug combinations, stronger effect = higher value;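 further: cells exposed to drugs for 96 hours; 0% = vehicle DMSO and 100% = high DMSO full killing control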
# [15] = growth inhibition of RCMB18 medulloblastoma cells, cell-based, cisplatin and BGB IC40 combos (AID 1671462); details: stronger effect = higher value;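 further: cells exposed to compound for four days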
# [16] = growth inhibition of CRL1545 osteosarcoma cells, cell-based, cisplatin and BGB IC20 combos (AID 1671464); details: stronger effect = higher value;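 further: cells exposed to compound for 96 hours before readout; 0% = vehicle DMSO and 100% = high DMSO killing control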
# [17] = measured here: combination with BGB IC40, at 0.05 µM
# [18] = measured here: with BGB IC20 combination, at 0.5 µM
# [19] = measured here: with cisplatin IC20 combination, at 0.5 µM
# [20] = measured here: combination with cisplatin, at 0.5 µM
# [21] = measured here: combination with cisplatin, at 5 µM
compound,measurement,setting,value
COc1ccccc1N1CCN(C(=O)Nc2n[nH]c(Cc3ccccc3)n2)CC1,z-score,[1],-0.935 (inactive)
CC(=O)C1(O)Cc2c(O)c3c(c(O)c2C(OC2CC(N)C(O)C(C)O2)C1)C(=O)c1ccccc1C3=O (centres undefined),inhibition,"[2]; at 0.5 µM, stronger effect = higher value",-11.2% (inactive)
same,inhibition,"[2]; measured here: combination with BGB IC20, at 0.005 µM",-29.5%
same,inhibition,"[2]; measured here: combination with BGB IC40, at 0.005 µM",-38.8%
same,inhibition,[2]; [17],-19.5%
same,inhibition,"[2]; measured here: combination with cisplatin, at 0.5 µM, stronger effect = higher value",-31.3%
same,inhibition,"[2]; measured here: combination with cisplatin, at 5 µM, stronger effect = higher value",125%
same,inhibition,"[3]; BGB combo, at 5 µM",99.7%
same,inhibition,[3]; at 0.5 µM,98.4% (active)
same,inhibition,"[3]; cisplatin combo, at 5 µM",99.9%
same,inhibition,[3]; [18],97.4%
same,inhibition,[3]; [19],98.5%
same,inhibition,"[3]; single agent, at 5 µM",99.9%
same,inhibition,"[4]; BGB IC20 combo, at 0.005 µM",97.5%
same,inhibition,"[4]; BGB IC40 combo, at 0.005 µM",95.4%
same,inhibition,"[4]; BGB IC40 combo, at 0.05 µM",100%
same,inhibition,[4]; at 0.5 µM,-42.9% (inactive)
same,inhibition,"[4]; cisplatin combo, at 0.05 µM",100%
same,inhibition,"[4]; cisplatin combo, at 0.5 µM",-43%
same,inhibition,"[4]; cisplatin combo, at 5 µM",-1.78%
same,inhibition,"[4]; measured here: 5 uM single agent, at 5 µM",-14.9%
same,inhibition,[5]; at 0.5 µM,102% (active)
same,inhibition,[5]; [17],73.8%
same,inhibition,[5]; [20],103%
same,inhibition,[5]; [21],106%
same,inhibition,[6]; at 0.5 µM,99.6% (active)
same,inhibition,"[6]; measured here: with BGB IC20, at 0.5 µM",99.4%
same,inhibition,"[6]; measured here: with BGB IC20, at 5 µM",99.7%
same,inhibition,"[6]; measured here: with cisplatin IC20, at 0.5 µM",99.8%
same,inhibition,"[6]; measured here: with cisplatin IC20, at 5 µM",99.8%
same,inhibition,"[6]; single agent, at 5 µM",99.9%
same,inhibition,[7]; at 0.5 µM,98.6% (active)
same,inhibition,"[7]; measured here: combination with BGB at IC20, at 0.5 µM",98%
same,inhibition,"[7]; measured here: combination with cisplatin at IC20, at 0.5 µM",98.6%
same,inhibition,[8]; at 0.5 µM,94.5% (active)
same,inhibition,"[8]; measured here: combo with BGB at IC20, at 0.5 µM",89.5%
same,inhibition,"[8]; measured here: combo with cisplatin at IC20, at 0.5 µM",99.8%
same,inhibition,[9]; at 0.5 µM,83.1% (active)
same,inhibition,"[9]; measured here: inhibition with BGB combination, at 0.05 µM",40.5%
same,inhibition,"[9]; measured here: inhibition with cisplatin combination, at 0.05 µM",51.2%
same,inhibition,[10]; at 0.5 µM,75.6% (inactive)
same,inhibition,[10]; [20],88%
same,inhibition,[10]; [21],102%
same,inhibition,[11]; at 0.5 µM,76.4% (inactive)
same,inhibition,"[11]; measured here: BGB combination, at 0.5 µM",65.8%
same,inhibition,"[11]; measured here: BGB combination, at 5 µM",72.7%
same,inhibition,"[11]; measured here: cisplatin combination, at 0.5 µM",82.9%
same,inhibition,"[11]; measured here: cisplatin combination, at 5 µM",92.7%
same,inhibition,"[12]; BGB combination, concentration series, at 5 µM",101%
same,inhibition,[12]; at 0.5 µM,89% (active)
same,inhibition,"[12]; cisplatin combination, concentration series, at 5 µM",97.8%
same,inhibition,[13]; at 0.5 µM,89.9% (active)
same,inhibition,"[13]; measured here: combo with BGB IC20, at 0.5 µM",84%
same,inhibition,"[13]; measured here: combo with cisplatin IC20, at 0.5 µM",91.6%
same,inhibition,[14]; at 0.5 µM,13.8% (inactive)
same,inhibition,"[14]; cisplatin combination, at 0.5 µM",-40.7%
same,inhibition,"[14]; cisplatin combination, at 5 µM",77.4%
same,inhibition,"[14]; measured here: BGB IC40 combination 0.05 uM, at 0.05 µM",-4.42%
same,inhibition,"[14]; single agent, at 5 µM",81.6%
same,inhibition,[15]; at 0.5 µM,75.2% (inactive)
same,inhibition,"[15]; cisplatin combo, at 5 µM",89.9%
same,inhibition,"[15]; measured here: BGB IC40 combination, at 0.05 µM",34.7%
same,inhibition,[15]; [20],76.4%
same,inhibition,"[15]; single agent, at 5 µM",94.4%
same,inhibition,[16]; at 0.5 µM,99.1% (active)
same,inhibition,[16]; [18],98.7%
same,inhibition,[16]; [19],99.3%
same,inhibition,"[16]; single agent, at 0.05 µM",99.4%
same,inhibition,"[16]; single agent, at 5 µM",99.9%
